This is a sample that favours compounds with a hit; in the whole collection about 6.3% have one here.
tim23-1 inh = tim23-1 yeast growth inhibition. S. cerevisiae tim23-1 growth, BacTiter-Glo luminescence, 24 h. inhibition, % at 20 µM. hit rate 1.3% among 330,000. AID 463212;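 active means growth inhibition of the mutant yeast at or above 50%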;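 further: temperature-sensitive mutant grown at 25 °C; plate controls were DMSO-treated mutant yeast for no effect and medium wells lacking yeast for full effect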
tim10-1 inh = inhibits growth of tim10-1 mutant yeast; inhibition, % at 20 µM; S. cerevisiae tim10-1 ts strain growth, BacTiter-Glo, 24 h; hit rate 2.2% among 330,000;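 active means inhibition of at least 40%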;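 further: mutant grown at 25 °C; 0% = DMSO wells with yeast and 100% = wells holding no yeast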
Mdm2 MdmX PPI = disrupts the human Mdm2-MdmX interaction; O15151+Q00987; SaOS-2 split-luciferase Mdm2/MdmX complementation, luminescence; inhibition, % at 8 µM; hit rate 3% among 330,000; AID 485346;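 active means inhibition of at least 50% at 8 µM in the primary screen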
Target sequence (O15151 whole entry, looked up): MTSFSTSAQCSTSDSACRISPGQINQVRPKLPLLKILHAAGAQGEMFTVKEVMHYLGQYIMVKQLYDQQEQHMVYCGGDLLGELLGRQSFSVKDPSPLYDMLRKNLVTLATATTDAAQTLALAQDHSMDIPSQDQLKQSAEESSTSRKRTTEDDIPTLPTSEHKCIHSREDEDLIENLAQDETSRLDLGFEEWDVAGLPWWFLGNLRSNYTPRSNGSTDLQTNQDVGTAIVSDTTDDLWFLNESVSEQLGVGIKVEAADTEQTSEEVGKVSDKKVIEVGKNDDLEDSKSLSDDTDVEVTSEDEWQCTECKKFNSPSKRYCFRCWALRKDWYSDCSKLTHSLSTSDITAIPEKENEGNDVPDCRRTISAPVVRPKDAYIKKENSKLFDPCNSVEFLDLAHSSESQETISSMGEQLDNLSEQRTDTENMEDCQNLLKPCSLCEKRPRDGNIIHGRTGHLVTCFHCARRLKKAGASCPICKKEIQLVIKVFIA
Target sequence (Q00987 whole entry, looked up): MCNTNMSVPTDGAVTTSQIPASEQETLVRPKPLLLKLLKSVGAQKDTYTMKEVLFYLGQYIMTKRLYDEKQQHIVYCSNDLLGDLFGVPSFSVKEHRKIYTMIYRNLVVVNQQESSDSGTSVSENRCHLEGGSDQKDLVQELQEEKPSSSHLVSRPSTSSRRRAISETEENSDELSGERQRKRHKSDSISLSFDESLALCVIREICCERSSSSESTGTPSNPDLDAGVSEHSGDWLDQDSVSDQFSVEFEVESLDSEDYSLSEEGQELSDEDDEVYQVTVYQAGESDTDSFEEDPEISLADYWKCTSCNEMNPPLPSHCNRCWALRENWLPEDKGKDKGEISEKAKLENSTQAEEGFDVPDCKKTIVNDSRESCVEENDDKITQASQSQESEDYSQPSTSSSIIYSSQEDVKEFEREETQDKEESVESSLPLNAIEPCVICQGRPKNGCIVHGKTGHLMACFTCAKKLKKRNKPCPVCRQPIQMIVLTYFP
TIM10 inh = TIM10 yeast growth inhibition; S. cerevisiae TIM10 strain growth, BacTiter-Glo luminescence, 24 h; inhibition, % at 10 µM; hit rate 1.4% among 330,000;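 active means inhibition of 40% or more at the single tested concentration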;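 further: wild-type TIM10 isogenic control strain grown at permissive 25 °C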
MPTP inh = blocks calcium-induced mitochondrial swelling; isolated mouse mitochondria, Ca2+ swelling absorbance, 30 min; inhibition, % at 10 µM; hit rate 1.4% among 360,000; AID 602449;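 active means inhibition of 50% or more, scaled per plate between neutral and stimulator controls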;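 further: 0% = DMSO wells given calcium and 100% = 1 mM EGTA wells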
Rh123 counter = membrane potential counter-screen of mitochondrial pore inhibitors | shares compounds with MPTP inh | isolated mitochondria, Rhodamine 123 fluorescence | inhibition, % at 10 µM | hit rate 78% among 5,000; in the data active means inhibition above about 22%;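 further: 0% = DMSO vehicle and 100% = positive control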
MPTP swell DR = dose response confirmation of mitochondrial permeability transition pore inhibitors; shares compounds with MPTP inh; isolated mitochondria swelling, absorbance; IC50, µM; hit rate 58% among 780; in the data active means IC50 below about 20 µM
MPTP cs DR = counter-screen for mitochondrial permeability transition pore inhibitors, dose response | shares compounds with MPTP inh | hit rate 49% among 780 | isolated mitochondria counterscreen, fluorescence read-out | IC50, µM; in the data active means IC50 below about 80 µM
Numbers without * were called inactive; i = inactive; . = no result shown.

SMILES	tim23-1 inh	tim10-1 inh	Mdm2 MdmX PPI	TIM10 inh	MPTP inh	Rh123 counter	others
O=S(=O)(c1ccccc1C(F)(F)F)N1CCN(c2ncnc3sccc23)CC1	41	-21	29	13	19	.
COc1ccc(-c2nc3c4c(ncn3n2)-c2ccccc2CC42CCCC2)cc1	-1	12	-5	-10	78*	1	MPTP swell DR=>100;MPTP cs DR=>80
Cc1ccc(C(NC(=O)C2CCN(Cc3ccc(Cl)c(Cl)c3)CC2)c2ccccn2)cc1 (configuration not stated)	.	.	.	.	2	.
O=C1NC(=O)C(=Cc2ccc(Cl)c(Cl)c2)S1	.	.	.	.	73*	92*
Cc1c(CC(=O)Nc2ccc(Cl)cc2)sc2ccc(Cl)cc12	-29	-12	-1	-13	88*	91*
Cc1[nH]nc(Nc2ccc(Br)cc2)c1[N+](=O)[O-]	3	-5	-134	5	57*	72*
Cc1ccc(CNC(=O)CC[C@H]2O[C@@H](n3cc(C)c(=O)[nH]c3=O)C[C@@H]2O)o1	.	.	.	.	-2	.
CC(=O)c1cccc(-c2ccnc3c2CC(C(=O)Nc2ccc(F)c(Cl)c2)O3)c1 (configuration not stated)	.	.	.	.	3	.
COc1ccc(NC(=O)c2cc(S(=O)(=O)N3CCCCC3)ccc2C)cc1S(=O)(=O)N1CCOCC1	.	.	.	.	0	.
CC(C)CSC1=NSC2=NC(=O)/C(=C\c3cccs3)C(=N)N12	9	-2	-13	-6	100*	93*
COc1ccccc1CNc1nc(NCCNC(C)=O)c2sccc2n1	.	.	.	.	0	.
NS(=O)(=O)c1ccc(NC(=S)Nc2ccc(F)c(F)c2)cc1	10	13	35	-3	67*	68*
CCC1(C(N)=O)CC2C=CC1C2 (configuration not stated)	.	.	.	.	0	.
Cc1ccc(-c2noc(C3CCCN(C(=O)c4ccc(C(C)(C)C)cc4)C3)n2)o1 (configuration not stated)	19	20	-17	25	61*	39*
O=C(Nc1ccc(Br)cc1)Nc1ccccc1Cl	14	17	-73	17	78*	103*
CCc1nc2ccc(C(=O)NCC3CCCCC3)cn2c1N(C)Cc1ccc(OC)cc1	.	.	.	.	2	.
O=C(COc1ccc(Br)cc1)Nc1ccncc1	-9	2	4	18	55*	58*
COc1ccc(C#CC2=CC(=O)CC(C)(C)C2)cc1	.	.	.	.	-1	.
CN1CCN(c2ccc(CNS(=O)(=O)Cc3cccc(C(F)(F)F)c3)cc2)CC1	1	5	21	7	84*	86*
CCN(CC)c1ncnc2c1ncn2[C@H]1CN(Cc2cc(OC)c(OC)c(OC)c2)C[C@@H](CO)O1	.	.	.	.	1	.
CNCCC1Sc2ccccc2Oc2ccccc21 (configuration not stated)	2	5	28	0	61*	-6	MPTP swell DR=10*;MPTP cs DR=>80
O=[N+]([O-])c1ccc(N2CCN(C(=S)Nc3cccc(F)c3)CC2)cc1	1	15	27	7	55*	58*
Cc1nc2cc(-c3ccsc3-n3c(C)ccc3C)[nH]n2c(=O)c1Cl	5	4	11	12	67*	51*
CC(C)c1ccc2c(c1)CC[C@H]1[C@](C)(CN)CCC[C@]21C	.	.	.	.	88*	-5	MPTP swell DR=>100;MPTP cs DR=>80
NCCCC[C@H]1CN=C(N)N1CCCCC1CCCCC1	9	0	18	7	74*	-9	MPTP swell DR=i;MPTP cs DR=>80
SMILES	tim23-1 inh	tim10-1 inh	Mdm2 MdmX PPI	TIM10 inh	MPTP inh	Rh123 counter	others
Cc1ccc(S(=O)(=O)/N=C2/NC(=O)/C(=C/c3ccc(Br)o3)S2)cc1	21	19	-4	5	53*	68*
O=C(Nc1cc(S(=O)(=O)Nc2ccccc2Cl)ccc1O)c1ccc(F)cc1F	-19	-7	26	3	59*	68*
CCCCCCCCNc1ncnc2[nH]ncc12	.	.	.	.	71*	71*
COC(=O)c1scc(S(=O)(=O)C(C)C)c1N/N=C(\C#N)C(=O)c1ccc(Cl)cc1	26	13	23	11	73*	78*
Cc1c(C(=O)N2CC(C)OC(C)C2)sc2nc(-c3ccc(F)cc3)cn12 (configuration not stated)	12	30	18	-1	-1	.
O=C1c2cccc3cccc(c23)C(=O)N1Nc1ccccc1	-2	17	19	3	0	.
CC(=O)Oc1[nH]c(=O)c2cccc3c2c1CCC3	.	.	.	.	1	.
Cc1ccc(NC(=O)CSc2ncnc3ccccc23)cc1S(=O)(=O)N1CCCCC1	12	2	41	4	79*	71*
C=C(C)C(=O)Oc1ccc(N=Nc2ccc(C)cc2)ccc1=O	.	.	.	.	7	.
CSc1ccccc1C(=O)Nc1nc2ccccc2[nH]1	4	13	-40	2	0	.
O=C(NNC(=O)c1cccc2ccccc12)c1ccc(Br)cc1	.	.	.	.	-1	.
CC(=O)N1CCN(C(=O)c2ccc(Cl)c(S(=O)(=O)N3CCc4ccccc43)c2)CC1	11	11	-7	0	1	.
COC(=O)c1ccc(-n2nnnc2SCC(=O)Nc2cc(OC)ccc2OC)cc1	13	12	-9	1	4	.
O=C(NCc1ccccc1Cl)c1csc([C@@H]2O[C@H](CO)[C@H](O)[C@H](O)[C@H]2O)n1	.	.	.	.	0	.
CC1CCc2nc(NC(=O)CN3CCN(c4ccccc4)CC3)sc2C1 (configuration not stated)	31	17	24	15	-9	.
CCOC(=O)c1c(CN2CCN(CCO)CC2)n(C)c2cc(Br)c(OC)cc12	21	21	11	18	68*	-10	MPTP swell DR=i;MPTP cs DR=>80
COC(=O)c1[nH]c2ccc(C)cc2c1NC(=O)CCN1CCN(C2CCCCC2)CC1	-1	0	22	6	.	.
COCCCNC(=O)C[C@@H]1C[C@@]2(C(=O)OC)CCCCC=C2N(Cc2ccc(Cl)cc2Cl)C1=O	.	.	.	.	-1	.
CN(Cc1ccc(Cl)cc1)C(CCc1ccccc1)C(=O)NC1CCCCC1 (configuration not stated)	.	.	.	.	-2	.
O=C(Nc1cccc([N+](=O)[O-])c1)NN1CCCCCC1	.	.	.	.	94*	82*
CC(C)C[C@H]1CNC(=O)C(=O)N1C[C@@H]1CCCN1C[C@H](Cc1ccc(O)cc1)N1C[C@H](Cc2ccccc2)N(CC2CCCCC2)C(=O)C1=O	.	.	.	.	-1	.
Cc1ccc(C)c(NC(=S)NC(NC(=O)OCc2ccccc2)C(Cl)(Cl)Cl)c1 (configuration not stated)	9	17	-5	5	95*	83*
c1coc(CNc2nc3nonc3nc2NCc2ccco2)c1	-29	12	5	5	96*	95*
O=C(NNC(=S)Nc1ccc(Cl)c(Cl)c1)c1cccc([N+](=O)[O-])c1	29	30	18	37	70*	52*
CCCCCCCCn1c(N2CCN(c3cccc(Cl)c3)CC2)nc2c1c(=O)[nH]c(=O)n2C	11	6	9	7	17	.
